Results taken from PubChem BioAssay AID488839 (Broad Institute, 2010).
In all, about 330,000 compounds went through this assay and about 35 (0.01%) were called active.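 How the source made its calls: active means highest replicate inhibition of at least 50% and at least 75% of replicates reaching 50%; inconclusive means only one of the two criteria met; inactive means both criteria failed.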 These entries were drawn from the full list.

Biological target: Cyclin-dependent kinase 5 (Homo sapiens) + Cyclin-dependent kinase 5 activator 1 (Homo sapiens) (UniProt Q00535+Q15078)
Assay: CDK5/p35 phosphotransfer blockade – biochemical, single concentration, primary screen (AID 488839);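 further: plate controls were DMSO neutral control for no effect and GW8510 at 10 µM for full effect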
Settings: Recombinant CDK5/p35, ADP-Glo luminescence, 60 min; at 10 µM; hits give high values

Cyclin-dependent kinase 5 (Homo sapiens) + Cyclin-dependent kinase 5 activator 1 (Homo sapiens), sequence (Q00535 whole entry, looked up): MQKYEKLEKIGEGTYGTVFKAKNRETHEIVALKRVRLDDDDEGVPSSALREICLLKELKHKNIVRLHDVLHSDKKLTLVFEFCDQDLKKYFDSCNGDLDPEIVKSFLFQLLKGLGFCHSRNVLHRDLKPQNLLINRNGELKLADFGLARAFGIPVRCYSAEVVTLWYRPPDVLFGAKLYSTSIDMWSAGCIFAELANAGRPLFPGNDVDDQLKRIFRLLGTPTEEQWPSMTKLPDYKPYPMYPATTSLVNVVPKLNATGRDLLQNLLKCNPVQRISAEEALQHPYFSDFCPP
Cyclin-dependent kinase 5 (Homo sapiens) + Cyclin-dependent kinase 5 activator 1 (Homo sapiens), sequence (Q15078 whole entry, looked up): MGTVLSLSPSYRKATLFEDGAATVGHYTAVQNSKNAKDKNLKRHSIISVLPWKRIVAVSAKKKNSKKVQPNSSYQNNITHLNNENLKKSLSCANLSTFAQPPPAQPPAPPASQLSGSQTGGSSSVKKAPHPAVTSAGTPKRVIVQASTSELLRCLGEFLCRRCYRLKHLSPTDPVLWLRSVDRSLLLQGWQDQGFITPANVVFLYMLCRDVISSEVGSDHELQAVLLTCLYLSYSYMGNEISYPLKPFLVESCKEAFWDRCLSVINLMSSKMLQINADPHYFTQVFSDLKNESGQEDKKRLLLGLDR

inhibition, inactive:
CC(C)[C@@H](C(=O)O)N(Cc1cccc(CN([C@H](C(=O)O)C(C)C)S(C)(=O)=O)c1)S(C)(=O)=O -2.67%
Cc1cc(-c2csc(N)n2)c(C)n1-c1ccccc1 0.604%
CCCN1C2=C(C(=O)CCC2)C(c2ccc(O)c(Br)c2)C2=C1CCCC2=O 2.42%
CC(Oc1cccc(Cl)c1)C(=O)Nc1ccc(S(=O)(=O)Nc2ncccn2)cc1 (centres undefined) -1.05%
COc1cc(OC)cc(-c2c(C#Cc3ccsc3)c3cc(-c4ccc(OC)cc4F)ccc3n2C)c1 2.95%
O=C1COc2ccc(S(=O)(=O)NCCc3ccc(Cl)cc3)cc2N1 -4.51%
Cc1cccc(N2O[C@H]3C=CC2CCCC3)n1 -0.772%
NS(=O)(=O)c1ccc(CCNC(=O)NC2CCCCC2)cc1 -0.391%
COc1cc(OC)c(C2=NOC(C(=O)Nc3c(C)n(C)n(-c4ccccc4)c3=O)C2)cc1Cl (centres undefined) -0.625%
CCCCc1ccc(S(N)(=O)=O)cc1 0.729%
COc1ccc2c(c1)C=CC1(O2)N(CCO)c2ccccc2C1(C)C (centres undefined) 1.4%
CC(/C=C/C1(O)C(C)CC(=O)CC1(C)C)OC1OC(CO)C(O)C(O)C1O (centres undefined) -0.525%
Cc1ccc(C(=O)N/C(=C/c2ccco2)C(=O)NCCc2c[nH]c3ccccc23)cc1C 2.98%
CCOc1ccc(C(=O)NCC(=O)N2CCN(c3ccc(C(F)(F)F)cn3)CC2)cc1 -6.9%
COc1ccccc1OCCNC(=O)C(CCSC)NC(=O)COc1ccccc1 (centres undefined) 1.86%
O=C(C1CCCO1)N(Cc1ccccc1)c1ccccc1 (centres undefined) -1.15%
O=C(Nc1ccn(CCCNCc2ccc3[nH]ccc3c2)c(=O)n1)OCc1ccccc1 1.87%
O=C(CNC(=O)c1ccc2ccccc2c1)Nc1ncccc1O -1.57%
COc1cc(C2/C(=C(\O)c3ccc4c(c3)CC(C)O4)C(=O)C(=O)N2c2nnc(C)s2)cc(OC)c1OC (centres undefined) -1.78%
COc1cc(S(=O)(=O)N2CCOCC2)ccc1NC(=O)COc1ccc(N(C)S(=O)(=O)c2ccc(C)cc2)cc1 -0.554%
O=S(=O)(NCc1ccccc1Cl)c1cnc[nH]1 0.727%
O=C(OCC(=O)N1CCN(C(=O)c2ccco2)CC1)c1c(Cl)cccc1Cl 0.768%
O=c1c2ccccc2ncn1CCc1ccncc1 1.49%
CCOc1ccc(S(=O)(=O)N/N=C(\C)c2ccc(Cl)c(Cl)c2Cl)cc1 1.98%
CN(C)C1=NC[C@H](Cc2ccccc2)N1CCc1ccc(F)cc1 0.95%
O=S(=O)(/N=C(/Nc1ccccc1)c1ccccc1)c1cccs1 0.387%
OCc1nc(CO)n(Cc2ccccc2)n1 -0.111%
COc1ccc(CCNC(=O)C(=O)NCC2OCCN2S(=O)(=O)c2ccc(OC)c(C)c2)cc1 (centres undefined) 1.39%
O=C(OCC(=O)N1CCCC1)c1ccc(Cl)nc1 1.02%
CCCCC(=O)Nc1nnc(S(=O)(=O)N(C)Cc2ccco2)s1 1.6%
CCn1cc(CN2CCCC(CNS(=O)(=O)Cc3ccccc3)C2)cn1 (centres undefined) 0.0333%
CCc1[nH]nc(C(=O)N2CCCC(CNS(=O)(=O)c3cccs3)C2)c1C (centres undefined) 0.235%
CCN1C(=O)CS/C1=N\c1nccs1 0.817%
O=C(c1cccs1)C1C(c2ccc(Br)cc2)NC(=S)NC1(O)C(F)(F)F (centres undefined) 1.75%
CCc1ccc(-c2cc(C(=O)NN3CCN(C)CC3)c3ccccc3n2)cc1 2.52%
Cc1oc(C(N)=O)cc1COc1ccc(C(N)=O)cc1 1.55%
O=C(CNCc1ccc(F)cc1)Nc1ccccc1-c1ccccc1 0.549%
S=C(NCC1CCCO1)N1CCN(c2ccc(Cl)c(Cl)c2)CC1 (centres undefined) -0.238%
COc1ccc(-c2nc3n(c2Br)CCC3)cc1 1.75%
O=C(Nc1cccc(Cl)c1)Nc1ccccc1NS(=O)(=O)c1cccs1 -1.4%
COc1ccccc1CNC(=O)COC(=O)c1cccs1 0.781%
COC(C[C@@H](O)C[C@@H](O)[C@H](C)OCc1ccccc1)OC -0.836%
N#Cc1ccccc1Sc1ccccc1C(=O)OCC(=O)NC1CCCCC1 -1.96%
O=C(CN(C(=O)c1nsc(Cl)c1Cl)c1cccc(F)c1)NC1CCCC1 0.211%
NC1=NC(=O)C2(COC(c3ccccc3Cl)OC2)S1 (centres undefined) 0.407%
Cn1c(=O)c([N+](=O)[O-])c(Oc2ccccc2)c2ccccc21 3.54%
COc1cc(CNCc2cccs2)cc(Br)c1OC -3.09%
O=S1(=O)CSCS(=O)(=O)C1 -3.39%
Cc1nn(C)c(C)c1C(C)NC(=O)c1ccc(OC2CCN(Cc3ccccn3)CC2)cc1 (centres undefined) -0.745%
Cc1cccc(N(Cc2ccccc2)C(=O)c2cc(S(=O)(=O)N3CCOCC3)ccc2F)c1 -2.98%
CCCCNC(=O)N(O)C1N(/N=C/c2ccc(N(C)C)cc2)C(=S)SC1(C)C (centres undefined) -0.992%
Cc1ccc(-c2csc(N(Cc3ccco3)C(=O)c3cccs3)n2)cc1 0.457%
c1cc(-n2cnnn2)ccc1NC1=NCCC1 -1.51%
CCc1ccccc1N(CC(=O)N1CCN(c2ccccc2F)CC1)S(C)(=O)=O 0.372%
O=C(CCn1c(=S)[nH]c2cc3c(cc2c1=O)OCO3)NCc1ccc(Cl)cc1 1.02%
Cc1cccc(C)c1NC1=NC(=S)N(c2ccc(N(C)C)cc2)C1(C)C -0.0411%
COC(=O)c1sc(C(F)(F)F)c(-c2ccccc2)c1S(=O)(=O)N(C)C -0.853%
CCOC(=O)c1nc(-c2ccc3c(c2)OCO3)[nH]c1C -1.03%
CC(=O)NC(CC(=O)Nc1nc(-c2ccccc2)c(C(C)=O)s1)c1ccccc1 (centres undefined) 0.222%
CON(C)S(=O)(=O)c1ccc2c(c1)NC(=O)C1CCCN21 (centres undefined) -2.05%
Cc1ccc(OCCCCc2c(C)n[nH]c2C)cc1 0.0918%
COC(=O)c1cc(S(=O)(=O)Nc2ccc(C)c(F)c2)c[nH]1 1.29%
O=c1cc(Cl)c2ccccc2n1-c1ccccc1 -0.318%
COc1ccc(C(=O)N2CCN(c3ccc(C(C)=O)cc3F)CC2)cc1S(=O)(=O)NC1CC1 0.384%
COc1ccc(C(C)NC(=S)NC2CCCCC2)cc1OC (centres undefined) -2.83%
CCOc1ccccc1NC(=O)COc1ccc(S(=O)(=O)N2CCCC2)cc1 -0.338%
COc1ccc(CCNC(=O)CCc2cn(C)c3ccccc23)c(OC)c1 1.21%
COc1ccc(-c2nc(CN3CCN(c4ncccn4)CC3)c(C)o2)cc1C 0.124%
COc1ccc(S(=O)(=O)N(CCCN2CCCC2=O)Cc2cc3c(C)ccc(C)c3[nH]c2=O)cc1 -2.49%
CCCCN(CC(=O)Nc1cccc(S(=O)(=O)N2CCCC2)c1)Cc1nc2ccccc2c(=O)[nH]1 0.255%
C=CCn1c(-c2ccccc2OCC)n[nH]c1=S -0.312%
Cc1ccc(NC2CCCN(C(=O)CCc3cn[nH]c3)C2)cc1C (centres undefined) 0.302%
CCCNC(=O)NCc1ccc(N2CCCC2=O)cc1 -1.59%
Cc1nn(-c2ccccc2)c(CC(C)(C)C(=O)O)c1C(=O)O 0.362%
O=C1c2ccccc2C(O)N1Cc1ccccc1Cl (centres undefined) -1.45%
Cc1cccc(-n2c(SCC(=O)Nc3cccc(S(=O)(=O)NC4=NCCCCC4)c3)nc3ccccc3c2=O)c1C 0.0416%
CN(C(=O)CC1C(=O)NCCN1Cc1ccc2ccccc2c1)C1CCOCC1 (centres undefined) 0.878%
COc1ccc(C(C)NC(=O)C2CCCC2)cc1 (centres undefined) -1.29%
O=C(NCCc1nnc2ccc(SCC(=O)N3CCOCC3)nn12)c1ccccc1 -3.67%
CCOC(=O)c1cnc2ccc(F)cc2c1Nc1ccc2c(c1)OCCO2 -0.0856%
Cc1ccc(NS(=O)(=O)c2c(C)[nH]c(=O)[nH]c2=O)cc1C -1.59%
CC1CCCCC1NCC(=O)Nc1ccccc1C(=O)Nc1ccccc1 (centres undefined) -1.88%
COCCn1c(SC(C)C(=O)NC2CC2)nnc1-c1cccc(C)c1 (centres undefined) -7.75%
COCC(C)n1c(C)cc(C(=O)COc2ccc(C)nc2[N+](=O)[O-])c1C (centres undefined) 1.15%
Cc1nnc(SC(C(=O)c2ccccc2)c2ccccc2)[nH]c1=O (centres undefined) 0.641%
COc1cccc(CN2C(=O)CCC2(C)C(=O)NC2CCCCCC2)c1 (centres undefined) 1.09%
COc1cccc2c1OCC(C(=O)NCc1ccc(Cl)cc1Cl)=C2 -2.22%
COc1ccc(CCNC(=O)CCC(=O)NC2CCCCC2)cc1OC 1.39%
CC(=O)Nc1ccc(NC(=O)C(C)OC(=O)C2CC(=O)N(CCc3ccccc3)C2)cc1 (centres undefined) -2.5%
CC1(C)CC(=O)C(C2=NC(C)(C)Cc3ccccc32)=C(O)C1 0.357%
COc1ccc(-n2nc3c(c2NC(=O)c2ccc(N4C(=O)CCC4=O)cc2)CSC3)cc1 2.36%
Brc1ccc(-c2n(-c3ccccn3)c3ccccc3[n+]2-c2ccccn2)cc1 3.32%
C=CCNC(=S)NNc1ncnc2sc3c(c12)CC(C)(C)OC3 -1.36%
Cc1ccc(S(=O)(=O)N2C3C=CC(C3)C2C(=O)O)cc1 (centres undefined) -7.35%
O=C(Cn1cnc2c(OCc3ccccc3)ncnc21)NCCCn1ccnc1 1.18%
CC(C)c1ccc(Nc2nnc(SCC(=O)c3nnc(-c4ccccc4)o3)s2)cc1 1.49%
Cc1cc(C(C)(C)C)cc(S(=O)(=O)Nc2ccc(C(=O)O)cc2)c1C 0.418%
Cc1ccc(SCC2=NNC(=O)C2)cc1 0.0205%
CC(C)C(NC(=O)c1c(F)cccc1F)C(=O)NCc1ccncc1 (centres undefined) -1.58%
Cc1ccc(N(C(=O)c2ccc(S(=O)(=O)N(C)C)cc2)C2C=CS(=O)(=O)C2)cc1 (centres undefined) 1.14%
COc1ccc(Cl)cc1NC(=O)CN(C)Cc1ccc(OC)c(OC)c1 -3.62%
CCOC(=O)N1CCC(NC(=O)Cn2cc3c(n2)CCCCC3)CC1 3.25%
CCCc1nc2oc3c(=O)[nH]cnc3c2c2c1COC(C)(C)C2 -0.359%
CCOC(=O)c1c(NC(C)=O)sc2c(O)c(Br)ccc12 -0.579%
Cc1ccc(C)c(NC(=O)COC(=O)CSc2ccccc2)c1 -0.511%
CCc1cc2c(=O)c(-c3nc4ccccc4n3C)c(CCCC(=O)O)oc2cc1OC(=O)C(C)(C)C -1.94%
O=C(CN1CCOCC1)Nc1c2c(nc3c1CCC3)CCC2 -2.33%
O=C(COC(=O)CNC(=O)C1CCCCC1)NCc1ccccc1 1.54%
CCCCc1nc(SCC(=O)Nc2nnc(C(C)C)s2)n[nH]1 -0.0356%
